# Experimental data published in the supplement of paper PMC3898565.
# Several values for one entry are separate records, joined by “and”; a condition that tells them apart may be missing. Equal values may be shown once. ± gives the uncertainty stated by the source.
# Tested on: U87
# Assay: cell viability relative to vehicle control; higher = less growth inhibition (less active)
# Details: 10 µM; 72 h
# 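Note: viable cell number estimated from Alamar Blue fluorescence read at 560/90, part of a single-dose primary screen of an FDA-approved drug library.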
row,Structure (SMILES),cell viability
1,O=C1Nc2ccc(Cl)cc2C(c2ccccc2Cl)=NC1O (centres undefined) [Lorazepam],105.6 ± 0.26%
2,C[C@]12CC[C@H]3[C@@H](CCC4=CC(=O)CC[C@@H]43)[C@@H]1CC[C@@H]2O [Nandrolone],101.5 ± 0.8%
3,O=C(O)C(Cl)Cl,101 ± 1.6%
4,Cc1ccc(-c2nc3ccc(C)cn3c2CC(=O)N(C)C)cc1,106 ± 1.9%
5,COc1cc(N)c(Cl)cc1C(=O)NC1CN2CCC1CC2 (centres undefined) [Zacopride],101.7 ± 0.79%
6,COc1ccc(C(CN(C)C)C2(O)CCCCC2)cc1 (centres undefined),103 ± 1.8%
7,C[C@]12CCC(=O)C=C1CC[C@@H]1[C@@H]2CC[C@@]2(C)[C@H]1CC[C@]2(C)O [Methyltestosterone],66.4 ± 2.3%
8,C[C@]12CC[C@H]3[C@@H](CCC4=CC(=O)CC[C@@]43C)[C@@H]1CC[C@@H]2O [Testosterone],107 ± 1.6%
9,Oc1ccc2c3c1O[C@H]1c4[nH]c5ccccc5c4C[C@@]4(O)[C@@H](C2)N(CC2CC2)CC[C@]314 [Naltrindole],105 ± 3%
10,C[C@H]1CCC[C@H](O)CCCCCc2cc(O)cc(O)c2C(=O)O1,107 ± 2.7%
11,C[C@]12CCC(=O)C[C@@H]1CC[C@@H]1[C@@H]2CC[C@@]2(C)[C@H]1CC[C@]2(C)O [Mestanolone],105.6 ± 0.93%
12,C[N+]1(C)CCN(c2ccccc2)CC1,96.62 ± 0.74%
13,CCN(CC)CCOC(=O)C(O)(c1ccccc1)c1ccccc1,101 ± 3.5%
14,COc1ccc2[nH]cc(CCN)c2c1 [5-Methoxytryptamine],109 ± 1.3%
15,C=C(C)CN1CC[C@]23c4c5ccc(O)c4O[C@H]2c2[nH]c4ccccc4c2C[C@@]3(O)C1C5,101 ± 1.4%
16,CN1C(=O)CN=C(c2ccccc2)c2cc(Cl)ccc21 [Diazepam],98.6 ± 2.1%
17,CCCCC/C=C\C/C=C\C/C=C\C/C=C\CCCC(=O)Nc1ccc(O)cc1,100.5 ± 0.91%

row,Structure (SMILES),cell viability
1,Cc1ncc2n1-c1ccc(Cl)cc1C(c1ccccc1F)=NC2,102.2 ± 0.87%
2,CC(NC(C)(C)C)C(=O)c1cccc(Cl)c1 (centres undefined),105% and 107%
3,CC(C)[C@]12O[C@H]1[C@@H]1O[C@]13[C@]1(O[C@H]1C[C@H]1C4=C(CC[C@@]13C)C(=O)OC4)[C@@H]2O,26.3 ± 2.5%
4,Oc1ccc2c3c1O[C@H]1[C@@H](O)CC[C@@]4(O)[C@@H](C2)N(CC2CCC2)CC[C@]314 [Nalbuphine],99.2 ± 7.3%
5,CNC1=Nc2ccc(Cl)cc2C(c2ccccc2)=[N+]([O-])C1,104 ± 1.7%
6,CC(C)CC(N(C)C)C1(c2ccc(Cl)cc2)CCC1 (centres undefined) [Sibutramine],111.8 ± 0.39%
7,FC(F)(F)c1cccc(N2CCNCC2)c1,109 ± 1.2%
8,COc1ccc(CCN)cc1OC [Homoveratrylamine],104 ± 1.1%
9,C=C(C)[C@@H]1[C@H]2OC(=O)[C@@H]1[C@]1(O)C[C@H]3O[C@]34C(=O)O[C@H]2[C@]14C.CC(C)(O)[C@@H]1[C@H]2OC(=O)[C@@H]1[C@]1(O)C[C@H]3O[C@]34C(=O)O[C@H]2[C@]14C [Picrotin - Picrotoxinin],105 ± 1.3%
10,C[N+]1(CCC(C(N)=O)(c2ccccc2)c2ccccc2)CCCCC1,102 ± 1.4%
11,CC(O)(CS(=O)(=O)c1ccc(F)cc1)C(=O)Nc1ccc(C#N)c(C(F)(F)F)c1 (centres undefined),103 ± 1.5%
12,CCCCCCCCCOc1ccc2[nH]cc(CCN)c2c1 [5-Nonyloxytryptamine],37.1 ± 1.2%
13,COc1cccc(C2(O)CCCCC2CN(C)C)c1 (centres undefined) [Tramadol],102 ± 2.1%
14,CC[C@]1(O)CC[C@H]2[C@@H]3CCC4=CCCC[C@@H]4[C@H]3CC[C@@]21C [Ethylestrenol],101.7 ± 0.91%
15,CC(=O)O[C@H]1C[C@@H]2CC[C@@H]3[C@H](CC[C@@]4(C)[C@H]3C[C@H]([N+]3(C)CCCCC3)[C@@H]4OC(C)=O)[C@@]2(C)C[C@@H]1[N+]1(C)CCCCC1 [Pancuronium],103.79 ± 0.081%
16,Oc1cc2c(cc1O)[C@H]1c3ccccc3CN[C@@H]1CC2,109 ± 1.4%
17,CN1C(=O)COc2c(C(=O)NC3CN4CCC3CC4)cc(Cl)cc21 (centres undefined) [Azasetron],103 ± 1.1%
